# Screens: PubChem, NMMLSC
# RGS16-Gao: modulators of RGS16 binding to Galphao, primary screen, biochemical, human proteins, multiplexed bead flow cytometry; Regulator of G-protein signaling 16 (Homo sapiens) + Guanine nucleotide-binding protein …; bead-based flow cytometry RGS16-Galphao binding, fluorescence; actives lie on both sides; binding response (% of control), % at 10 µM; 220,000 tested, 0.38% active;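 note: Galphao activated by GDP with aluminum fluoride before binding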
# GSH fluor: compound fluorescence on glutathione beads, profiling panel, artefact control, biophysical, 488/530 nm, flow cytometry. GSH beads flow cytometry, compound fluorescence 488/530 nm; stronger effect = higher value. 190,000 tested, 0.25% active. fluorescence (KMESF) at 10 µM; in the data active = fluorescence above about 89;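 note: glutathione beads carrying GST-tagged Bcl family fusion proteins plus one bare bead set; values are compound well signal with DMSO vehicle wells as background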
# RGS4-Gao reg: modulators of RGS4 binding to Galphao, primary screen, biochemical, multiplexed bead flow cytometry. Guanine nucleotide-binding protein G(o) subunit alpha (Homo sapiens), P09471. actives lie on both sides. binding response (% of control), % at 10 µM. 220,000 tested, 0.33% active; in the data active = binding response below about 49% or above about 150%; inactive = in between;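 note: fluorescent Galphao activated with aluminum fluoride binding bead-coupled RGS4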
# Target sequence (P09471 whole entry, looked up): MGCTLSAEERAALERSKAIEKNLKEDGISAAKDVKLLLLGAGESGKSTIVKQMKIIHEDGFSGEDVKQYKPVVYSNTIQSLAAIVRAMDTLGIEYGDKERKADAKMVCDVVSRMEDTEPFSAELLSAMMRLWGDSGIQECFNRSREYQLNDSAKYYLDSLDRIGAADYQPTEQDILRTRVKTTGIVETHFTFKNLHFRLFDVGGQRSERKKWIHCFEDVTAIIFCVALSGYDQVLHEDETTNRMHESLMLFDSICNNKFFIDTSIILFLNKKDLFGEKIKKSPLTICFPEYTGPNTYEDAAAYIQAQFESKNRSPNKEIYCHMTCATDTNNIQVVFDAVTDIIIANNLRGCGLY
# RGS8-Gao: RGS8-Galphao binding modulators, primary screen, biochemical, multiplexed bead flow cytometry | Guanine nucleotide-binding protein G(o) subunit alpha (Homo sapiens), P09471 | actives lie on both sides | response (percent of control binding), % at 10 µM | 220,000 tested, 0.34% active; in the data active = response below about 60% or above about 140%; inactive = in between;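 note: Galphao activated as the GDP aluminium fluoride complex binding bead-coupled RGS8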
# Avidin fluor: green autofluorescence of compounds with avidin beads – biophysical, 488/530 nm, flow cytometry, artefact control, profiling panel; compound fluorescence 488/530 nm; stronger effect = higher value; fluorescence (KMESF) at 10 µM; 220,000 tested, 0.38% active; AID 1775, 2009; in the data active = fluorescence above about 47
# RGS7-Gao reg: RGS7-Galphao binding modulators, primary screen, biochemical, multiplexed bead flow cytometry. Guanine nucleotide-binding protein G(o) subunit alpha (Homo sapiens), P09471. actives lie on both sides. binding response (% of control), % at 10 µM. 220,000 tested, 0.35% active; in the data active = binding response below about 49% or above about 150%; inconclusive = no clear call, values can overlap the other calls; inactive = in between;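 note: fluorescent Galphao held in activated GDP-AlF4 state binding bead-coupled RGS7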
# RGS-Gao: modulators of RGS–Galpha-o binding, primary screen, biochemical, multiplexed beads, flow cytometry, RGS4/7/8/16/19; 1,600 tested, 99% active; AID 1504, 2009; multiplexed bead flow cytometry; RGS4–Galpha-o binding response, % at 10 µM; shares compounds with RGS16-Gao;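 note: fluorescently labeled Galpha-o bound to GDP with aluminium fluoride binding biotinylated RGS beads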
# Target sequence (P09471 whole entry, looked up): as above
# Target sequence (P49798 whole entry, looked up): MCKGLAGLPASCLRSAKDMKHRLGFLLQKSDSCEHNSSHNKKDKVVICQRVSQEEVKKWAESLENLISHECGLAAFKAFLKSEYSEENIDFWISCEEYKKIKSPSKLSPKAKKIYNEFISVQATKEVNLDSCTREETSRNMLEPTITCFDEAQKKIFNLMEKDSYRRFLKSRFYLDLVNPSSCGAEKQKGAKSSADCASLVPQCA
# Biotin-avidin: disruption of biotin probe capture by avidin, counter-screen for RGS protein interaction modulators, biochemical, flow cytometry, bead-based; shares compounds with RGS16-Gao; 1,700 tested, under 10 active; streptavidin beads, fluorescein-biotin binding; inhibition, % at 10 µM;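 active = inhibition above 50%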;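 note: median green fluorescence of gated singlet beads compared with DMSO control wells; 0% = DMSO wells and 100% = complete loss of bead fluorescence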
# RGS8-Gao single: RGS8-Galphao binding modulators, confirmation, biochemical, multiplexed bead flow cytometry, single concentration; shares compounds with RGS16-Gao; bead-based flow cytometry RGS8-Galphao binding, fluorescence; actives lie on both sides; binding response (% of control), % at 10 µM; 1,700 tested, 3% active; AID 1836, 2009; in the data active = binding response below about 72% or above about 130%; inactive = in between;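 note: Galphao activated as GDP AlF4 complex before binding bead RGS8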
# RGS7-Gao single: RGS7-Galphao binding modulators, confirmation, biochemical, multiplexed bead flow cytometry, single concentration; response (percent of control binding), % at 10 µM; AID 1837, 2009; shares compounds with RGS16-Gao; 1,700 tested, 7.8% active; bead-based flow cytometry RGS7-Galphao binding; actives lie on both sides; in the data active = response below about 75% or above about 130%; inactive = in between;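 note: fluorescent Galphao activated with GDP and aluminum fluoride binding bead-coupled RGS7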
# RGS16-Gao single: modulators of RGS16-Galphao protein binding, confirmation, biochemical, single concentration, multiplexed bead flow cytometry. shares compounds with RGS16-Gao. response (% of control binding), % at 10 µM. bead-based flow cytometry; actives lie on both sides. 1,700 tested, 4% active; in the data active = response below about 74% or above about 130%; inactive = in between;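 note: Galphao activated as the GDP aluminium fluoride complex binding bead-coupled RGS16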
# RGS4-Gao single: modulators of RGS4-Galphao protein binding, confirmation, biochemical, single concentration, multiplexed bead flow cytometry | 1,700 tested, 4% active | binding response (% of control), % at 10 µM | actives lie on both sides | shares compounds with RGS16-Gao | AID 1840, 2009; in the data active = binding response below about 74% or above about 130%; inactive = in between
# RGS19-Gao conf: regulators of RGS19-Galphao binding, confirmation, biochemical, single point, multiplexed bead flow cytometry. shares compounds with RGS16-Gao. bead-based flow cytometry RGS19-Galphao binding; actives lie on both sides. response (percent of control binding), % at 10 µM. 1,700 tested, 5% active; in the data active = response below about 50% or above about 160%; inactive = in between;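 note: 100% = no compound control and 0% = blank background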
# The depositor's hits bear a star; i = inactive; ? = inconclusive; · = not tested or not shown; [ ] = remark or other dose. Compounds with a hit are over-represented: about 1.2% of the library has one in this group of screens. Unless noted, the rule behind the calls is not given here.
SMILES,RGS16-Gao,GSH fluor,RGS4-Gao reg,RGS8-Gao,Avidin fluor,RGS7-Gao reg,Biotin-avidin,RGS8-Gao single,RGS7-Gao single,RGS16-Gao single,RGS4-Gao single,RGS19-Gao conf,others
CCCCN(CCCC)CCCNC(=O)c1ccc2nc(-c3ccccc3NC(C)=O)c(=O)[nH]c2c1,100,11,100,101,11,101,·,·,·,·,·,·,
C/C(=N\NC(=O)CSCc1ccc(Cl)cc1)c1ccc2c(c1)OCCO2,103,22,104,99,3,101,·,·,·,·,·,·,
COCCCNC(=O)COc1ccc(S(=O)(=O)NCc2ccccc2)cc1Cl,i,16,314*[activator],407*[activator],2,275*[activator],-1,99,77,94,89,57,
O=C(NCc1ccccc1Cl)NCc1ccccc1Cl,46,·,43*,62,2,?,-1,103,103,107,99,109,
COc1cc(CC(NC(C)=O)C(=O)NC2CCN(C(=O)c3cc(OC)c(OC)c(OC)c3)CC2)cc(OC)c1 (configuration not stated),284,11,110,141*[activator],10,119,-1,102,105,103,104,102,RGS-Gao=110*
COc1ccc(S(=O)(=O)NNC(=O)c2ccc(-n3c(C)ccc3C)cc2)cc1,99,·,102,100,2,?,·,·,·,·,·,·,
CCOC(=O)C1(CCc2ccccc2)CCN(C(=O)CCn2cncn2)CC1,94,11,98,101,4,99,·,·,·,·,·,·,
O=C(CCCNS(=O)(=O)c1ccc(Cl)c(Cl)c1)NCCc1ccccn1,145,13,145,143*[activator],12,157*[activator],0,98,101,100,97,98,RGS-Gao=145*
CCNS(=O)(=O)c1ccc(NC(=O)CC(C)c2ccccc2)cc1 (configuration not stated),100,12,104,101,8,102,·,·,·,·,·,·,
Cc1nn(CCC#N)c(N)c1C1(O)C(=O)Nc2c(Cl)cc(Cl)cc21 (configuration not stated),108,·,114,105,4,?,·,·,·,·,·,·,
O=C(NCC1CCS(=O)(=O)C1)Oc1ccccc1 (configuration not stated),291*[activator],16,108,112,13,108,1,102,106,103,104,96,RGS-Gao=108*
CCc1cc(C=NC2CCCCC2)c(O)s1,-39*,11,-60*,-0.4*,-5,-28*,-2,100,96,99,99,112,
Cc1ccc(NC(=O)Cn2sc3nc(C)cc(C)c3c2=O)c(Cl)c1,16*,·,88,67,2,?,0,65*,88,22*,82,18*,RGS-Gao=88*
O=C(Nc1ccccc1N1CCCC1)c1cccc(Cl)c1Cl,110,17,100,105,12,99,·,·,·,·,·,·,
O=C(Nc1ccccn1)C(=O)Nc1ccccn1,102,·,106,103,3,?,·,·,·,·,·,·,
CCNC(=S)N(Cc1ccc2c(c1)OCO2)C1CC(=O)N(c2ccc(OC)cc2)C1=O (configuration not stated),32,19,85,71,5,82,·,·,·,·,·,·,
O=c1c2ccccc2sn1-c1nccs1,78,9,98,75,16,101,·,·,·,·,·,·,
N#Cc1nc(COc2ccc(Br)cc2)oc1NCCN1CCOCC1,121,16,140,143*[activator],7,133,3,98,101,99,98,95,RGS-Gao=140*
CCOC(=O)c1c(C)[nH]c(-c2csc(N)n2)c1C,105,11,100,103,25,102,·,·,·,·,·,·,
Cc1c(Cl)cccc1NC(=O)CC(C(=O)O)C1CCCO1 (configuration not stated),323,14,136,148*[activator],5,130,-1,106,113,109,106,96,RGS-Gao=136*
CCOC(=O)C1C(c2ccc(O)c(O)c2)NC(=S)NC1(O)C(F)(F)F (configuration not stated),68,6,18*,76,6,34*,0,98,98,97,97,102,
C=CCN(Cc1nc(-c2cc(OC)ccc2OC)oc1C)C1CCS(=O)(=O)C1 (configuration not stated),100,12,99,98,13,96,·,·,·,·,·,·,
S=C(Nc1ccccc1Cl)N1CCN(Cc2ccccc2)CC1,113,12,109,107,6,110,·,·,·,·,·,·,
CCC(C)(C)NC(=O)C(c1cccn1C)N(C(=O)Cn1nnc2ccccc21)c1ccccc1OC (configuration not stated),24*,16,77,68,5,79,-1,97,48*,79,60*,59,RGS-Gao=77*
